PubChem BioAssay (NCI)
This is part of a sample that, as a whole, favours compounds with a hit. Of some 83,000 tested, about 20% had one in any assay.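 Treatment: one concentration, 48 hours, 96-well format. Scoring: percent growth, with anything below 10 considered active.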 Calls of active or inactive are those of the source.

How the values were obtained:
Assay in all cases: NCI-60 one-dose screen, 48 h (100 = growth as untreated, 0 = no growth, -100 = all killed)
Settings in all cases: 10 µM unless noted
[1] = system: DU-145 prostate
[2] = system: K-562 leukemia
[3] = system: MALME-3M melanoma
[4] = system: RXF 393 renal
[5] = system: SF-268 CNS
[6] = system: SF-295 CNS
[7] = system: SF-539 CNS
[8] = system: UACC-257 melanoma
[9] = system: M14 melanoma
[10] = system: HCT-15 colon
[11] = system: HT29 colon
[12] = system: SNB-75 CNS
[13] = system: SNB-19 CNS
[14] = system: U251 CNS
[15] = system: PC-3 prostate
[16] = system: SK-MEL-5 melanoma
[17] = system: UACC-62 melanoma
[18] = system: LOX IMVI melanoma
[19] = system: SK-MEL-28 melanoma

Measured: growth

COc1cccc(/C=C2\C=C(c3ccccc3)N(Cc3ccccc3)C2=O)c1
inactive: [1] 93.9% | [2] 36.1% | [3] 98.2% | [4] 39.8% | [5] 56.2% | [6] 44.6% | [7] 53.3% | [8] 83.3% | [10] 38% | [11] 82.2% | [12] 51.4% | [13] 79.6% | [14] 56.4% | [15] 33.9% | [16] 34.8% | [17] 38% | [18] 49.2% | [19] 79.9%
active: [9] 5.88%

C=CCc1cc(C)ccc1NC(C(=O)NCC(=O)OC)c1ccccc1 (configuration not stated)
inactive: [1] 112% | [2] 106% | [3] 105% | [4] 109% | [5] 95% | [6] 92.9% | [7] 94.5% | [8] 104% | [9] 96.6% | [10] 91.8% | [11] 98.4% | [12] 88.9% | [13] 105% | [14] 97.8% | [15] 89.1% | [16] 102% | [17] 95.4% | [18] 103% | [19] 101%

CN1CCN(Cc2ccc(NC(=O)c3ccc(C(C)(C)C)c(C#Cc4cnc5cccnn45)c3)cc2C(F)(F)F)CC1
inactive: [12] 74.8%
active: [1] -76.7% | [2] -53% | [3] -53.7% | [4] -78.7% | [5] -74.7% | [6] -59.9% | [7] -76.3% | [8] -37.7% | [9] -69.2% | [10] -73.2% | [11] -83.5% | [13] -63.1% | [14] -87.9% | [15] -65.6% | [16] -60.3% | [17] -71% | [18] -87.7% | [19] -68.8%

CN1C(=O)CNC(=O)[C@H](NC(=O)c2nc3ccccc3cc2O)CSSC[C@H]1C(=O)NCCCc1nc2ccccc2cc1O
active: [18] -52.4%
inactive: [1] 42.3% | [2] 18.4% | [3] 110% | [4] 102% | [5] 49.5% | [6] 91.9% | [7] 82% | [8] 83.9% | [9] 14.3% | [10] 93.3% | [11] 17.7% | [12] 151% | [13] 100% | [14] 69.1% | [15] 44.7% | [16] 35.2% | [17] 18.9% | [19] 61.9%

COc1ccc(-c2nnc(COc3ccc(Cl)cc3Cl)o2)cc1OC
inactive: [1] 22.6% | [2] 65.1% | [5] 45.7% | [6] 23.5% | [7] 83.6% | [8] 37.7% | [9] 45% | [10] 49.5% | [11] 28.7% | [13] 44.6% | [14] 37.2% | [15] 43.7% | [16] 28.2% | [17] 43.7% | [18] 16.1% | [19] 67.2%
active: [3] -1.79% | [4] -56.7% | [12] -42%

CCC(C)(c1cc(C(C)(C)C)c(O)c(C(C)(C)C)c1)c1cc(C(C)(C)C)c(O)c(C(C)(C)C)c1
inactive: [1] 101% | [2] 91.4% | [3] 94% | [4] 104% | [5] 95.4% | [6] 96.6% | [7] 105% | [8] 94.8% | [9] 98.5% | [10] 105% | [11] 96.3% | [12] 83.4% | [13] 104% | [14] 98.6% | [15] 101% | [16] 100% | [17] 91.8% | [18] 103% | [19] 106%

CSc1ccc2c(c1)c(CCN)c(C)n2Cc1ccc(Cl)c(Cl)c1
active: [1] -89.4% | [2] -66.1% | [3] -75.4% | [4] -82.5% | [5] -71.1% | [6] -90.9% | [7] -82.8% | [8] -73.3% | [9] -85% | [10] -91.3% | [11] -82.9% | [12] -84.3% | [13] -75% | [14] -87.3% | [15] -90% | [16] -95.1% | [17] -89.6% | [18] -89.7% | [19] -65.6%

CC1Cc2c(ncn3c(-c4ccc(F)cc4)nnc23)N(C)c2ccccc21 (configuration not stated)
inactive: [1] 63.8% | [2] 70.4% | [3] 37.4% | [4] 66.4% | [5] 56.6% | [6] 74.1% | [7] 74.9% | [8] 69.7% | [9] 59.4% | [10] 72% | [13] 48.5% | [14] 39.3% | [15] 63% | [16] 96.7% | [17] 73.5% | [18] 12.6% | [19] 85.4%
active: [12] -7.85%

Cc1nc2ccccc2n1-c1ncnc2c1CC(C)c1ccccc1N2C (configuration not stated)
inactive: [1] 96.2% | [2] 31.2% | [3] 105% | [4] 102% | [5] 94.2% | [6] 77.9% | [7] 93.9% | [8] 91.5% | [9] 71.3% | [10] 75.4% | [11] 59.5% | [13] 86% | [14] 78.8% | [15] 67.2% | [16] 91.3% | [17] 71.2% | [18] 82.7% | [19] 91.7%

CC/C=C\C[C@@H]1C/C=C2/C(=O)C=C[C@H]2C/C=C\CCCC(=O)O1
inactive: [12] 32.2%
active: [1] -66.8% | [2] -0.441% | [3] -41.1% | [4] -80.6% | [5] -57.6% | [6] -18.1% | [7] -64.3% | [8] -41.7% | [9] -48.8% | [10] -43.5% | [11] -72.4% | [13] -31.4% | [14] -94.2% | [15] -37.6% | [16] -89.3% | [17] -61.1% | [18] -77.1% | [19] -75.6%

COC1=C(C)C(=O)c2c(c(CCCl)c3n2CCC3OC(C)=O)C1=O (configuration not stated)
active: [1] -9.56% | [3] -64.3% | [4] -54.3% | [6] -11.7% | [7] -41.7% | [8] -50.2% | [9] -46.3% | [10] 1.95% | [11] -15.6% | [12] -44.6% | [13] 1.56% | [14] -9.94% | [15] -10.6% | [16] -66.7% | [17] -71% | [18] -34.8% | [19] -32%
inactive: [2] 12.7% | [5] 10.4%

COc1ccc2c(c1)C(C)Cc1c(ncnc1-n1c(C)nc3ccccc31)N2C (configuration not stated)
active: [6] 6.04% | [7] 5.97% | [11] 7.08% | [12] -4.89%
inactive: [1] 24.2% | [2] 11% | [3] 58.1% | [4] 14.2% | [5] 42.5% | [8] 68.3% | [9] 14.5% | [10] 22.8% | [13] 32.3% | [14] 25.6% | [15] 16.2% | [16] 20% | [17] 23.3% | [18] 25.7% | [19] 66.4%

CCCCC[C@H](O)C/C=C1/C(=O)C=C[C@@H]1C/C=C\CCCC(=O)OC
active: [2] 5.84% | [11] 3.13% | [18] -43.2%
inactive: [1] 53.2% | [3] 107% | [4] 70.8% | [5] 34.9% | [6] 82.2% | [7] 91.3% | [8] 74.5% | [9] 13.6% | [10] 20.8% | [13] 60.4% | [14] 45.5% | [15] 26.5% | [16] 38% | [17] 13.6% | [19] 28.3%

c1ccc(OCc2nnc(-c3ccc(Oc4ccccc4)cc3)o2)cc1
inactive: [1] 99.1% | [2] 93.2% | [3] 101% | [4] 106% | [5] 89.2% | [6] 103% | [7] 103% | [8] 109% | [9] 98.2% | [10] 103% | [11] 103% | [12] 98.5% | [13] 103% | [14] 95.4% | [15] 78.9% | [16] 100% | [17] 90.9% | [18] 102% | [19] 116%

Clc1ccc2c(c1)N(CCCN1CCCC1)c1ccccc1S2
inactive: [1] 59.1% | [4] 23.6% | [5] 30% | [6] 54.6% | [7] 15.3% | [8] 85.8% | [10] 17.6% | [11] 21% | [12] 75.4% | [13] 58.1% | [14] 36.9% | [15] 18.6% | [19] 42.3%
active: [2] 0.508% | [3] 7.63% | [9] -47% | [16] -86.5% | [17] -36.5% | [18] -52.5%
